Test results published in PubChem BioAssay (EPA / NIEHS).
Inconclusive results are not listed. Activity calls are given as the source filed them. The calls were made as follows: active = hit-call score of the fitted dose curve at least 0.9, where 1 is the maximum; inconclusive = response in the unintended direction; inactive = score below 0.9.

Each molecule was assayed against Peroxisome proliferator-activated receptor gamma (Homo sapiens) (UniProt P37231) (assay: OT_PPARg_PPARgSRC1_0480: Odyssey Thera (OT) 8-hour Protein-Complementation Assay for Peroxisome Proliferator-activated Receptor Gamma / SRC-1 Co-activator (AID 2283387)).
Outline: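 Protein-fragment complementation in HEK293T: Venus YFP halves (residues 1-158, 159-239, mutated to IFP1/IFP2) fused to PPARg/SRC-1. 8 h exposure; N/C ratio at 488 nm; DMSO negative control.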

Chain of Peroxisome proliferator-activated receptor gamma (Homo sapiens) (P37231 whole entry, looked up, the tested form may be a part): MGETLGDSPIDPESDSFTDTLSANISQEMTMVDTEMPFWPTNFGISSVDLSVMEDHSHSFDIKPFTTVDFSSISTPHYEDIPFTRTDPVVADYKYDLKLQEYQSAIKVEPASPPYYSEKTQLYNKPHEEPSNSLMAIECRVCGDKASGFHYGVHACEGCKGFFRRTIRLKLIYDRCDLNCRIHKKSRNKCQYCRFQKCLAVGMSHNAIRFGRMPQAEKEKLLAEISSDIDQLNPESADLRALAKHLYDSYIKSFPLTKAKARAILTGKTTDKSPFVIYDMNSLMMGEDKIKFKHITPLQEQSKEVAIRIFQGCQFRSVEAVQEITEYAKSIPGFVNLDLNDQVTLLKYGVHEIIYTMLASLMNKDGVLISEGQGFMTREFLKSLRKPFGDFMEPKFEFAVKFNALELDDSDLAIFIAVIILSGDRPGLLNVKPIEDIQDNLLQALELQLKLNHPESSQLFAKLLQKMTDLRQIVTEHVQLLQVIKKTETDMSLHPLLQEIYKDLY

SMILES | outcome
CCN(CC)c1ccccc1 | inactive
O=c1ssc(Cl)c1Cl | inactive
CCC(C)(C)c1ccc(O)cc1 | inactive
CC(C)(C)OOC(C)(C)C | inactive
Nc1ccc(Cl)cc1 | inactive
CCOc1ccc(C(C)(C)COCc2cccc(Oc3ccccc3)c2)cc1 | inactive
CCOP(=S)(OCC)SCSCC | inactive
O=P1(N(CCCl)CCCl)NCCCO1 (stereo not given) | inactive
Cc1ccc([N+](=O)[O-])cc1C | inactive
CCCCC(CC)COC(=O)c1c(Br)c(Br)c(Br)c(Br)c1C(=O)OCC(CC)CCCC (stereo not given) | inactive
CCCCCCCc1ccc(O)cc1 | inactive
O=P(Oc1ccccc1)(Oc1ccccc1)Oc1ccccc1 | inactive
CCCCN(CCCC)N=O | inactive
CC(C)(C)N(NC(=O)c1ccc(Cl)cc1)C(=O)c1ccccc1 | inactive
ClC1=C(Cl)C2(Cl)C3C(Cl)C(Cl)CC3C1(Cl)C2(Cl)Cl (stereo not given) | inactive
CCCCc1ccccc1 | inactive

SMILES | outcome
Cc1ccc(N)cc1N | inactive
CCOC(=O)c1ccccc1N | inactive
CCCCN(CC)C(=O)SCCC | inactive
O=[N+]([O-])c1ccc(Cl)c(Cl)c1 | inactive
CCNc1nc(Cl)nc(NC(C)(C)C)n1 | inactive
O=C(CBr)OCc1ccccc1 | inactive
O=NN1CCCC1 | inactive
O=S(=O)(c1ccc(O)cc1)c1ccc(O)cc1 | inactive
CCCN(CCC)c1c([N+](=O)[O-])cc(C(C)C)cc1[N+](=O)[O-] | inactive
CCCCc1ccc(O)cc1 | inactive
CCCCN(CCCC)SN(C)C(=O)Oc1cccc2c1OC(C)(C)C2 | inactive
O=P(OCC(Br)CBr)(OCC(Br)CBr)OCC(Br)CBr (stereo not given) | inactive
FC(F)(F)c1ccc(Cl)cc1 | inactive
OCC1CO1 (stereo not given) | inactive
c1nc[nH]n1 | inactive
O=S1(=O)OCC2C(CO1)C1(Cl)C(Cl)=C(Cl)C2(Cl)C1(Cl)Cl (stereo not given) | inactive

These molecules were tested against Peroxisome proliferator-activated receptor gamma (Homo sapiens) (UniProt P37231) (assay: OT_PPARg_PPARgSRC1_1440: Odyssey Thera (OT) 24-hour Protein-Complementation Assay for Peroxisome Proliferator-activated Receptor Gamma/ SRC-1 Co-activator (AID 2283388)).
Outline: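 HEK293T transiently transfected with PPARg/SRC-1 split-Venus YFP fusions 48 h before dosing, then treated 24 h at 37C. Fixed cells imaged; nuclear/cytoplasmic 488 nm fluorescence ratio, gain of signal versus DMSO.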

SMILES | outcome
CCN(CC)c1ccccc1 | inactive
O=c1ssc(Cl)c1Cl | inactive
CCC(C)(C)c1ccc(O)cc1 | inactive
CC(C)(C)OOC(C)(C)C | inactive
Nc1ccc(Cl)cc1 | inactive
CCOc1ccc(C(C)(C)COCc2cccc(Oc3ccccc3)c2)cc1 | inactive
CCOP(=S)(OCC)SCSCC | inactive
O=P1(N(CCCl)CCCl)NCCCO1 (stereo not given) | inactive
Cc1ccc([N+](=O)[O-])cc1C | inactive
CCCCC(CC)COC(=O)c1c(Br)c(Br)c(Br)c(Br)c1C(=O)OCC(CC)CCCC (stereo not given) | inactive
CCCCC(CC)COP(=O)(Oc1ccccc1)Oc1ccccc1 (stereo not given) | inactive
CCCCCCCc1ccc(O)cc1 | inactive
O=P(Oc1ccccc1)(Oc1ccccc1)Oc1ccccc1 | inactive
CCCCN(CCCC)N=O | inactive
CC(C)(C)N(NC(=O)c1ccc(Cl)cc1)C(=O)c1ccccc1 | inactive
ClC1=C(Cl)C2(Cl)C3C(Cl)C(Cl)CC3C1(Cl)C2(Cl)Cl (stereo not given) | inactive
CCCCc1ccccc1 | inactive

SMILES | outcome
Cc1ccc(N)cc1N | inactive
CCOC(=O)c1ccccc1N | inactive
CCCCN(CC)C(=O)SCCC | inactive
O=[N+]([O-])c1ccc(Cl)c(Cl)c1 | inactive
CCNc1nc(Cl)nc(NC(C)(C)C)n1 | inactive
O=C(CBr)OCc1ccccc1 | inactive
O=NN1CCCC1 | inactive
O=S(=O)(c1ccc(O)cc1)c1ccc(O)cc1 | inactive
CCCN(CCC)c1c([N+](=O)[O-])cc(C(C)C)cc1[N+](=O)[O-] | inactive
CCCCc1ccc(O)cc1 | inactive
CCCCN(CCCC)SN(C)C(=O)Oc1cccc2c1OC(C)(C)C2 | inactive
O=P(OCC(Br)CBr)(OCC(Br)CBr)OCC(Br)CBr (stereo not given) | inactive
FC(F)(F)c1ccc(Cl)cc1 | inactive
OCC1CO1 (stereo not given) | inactive
c1nc[nH]n1 | inactive
O=S1(=O)OCC2C(CO1)C1(Cl)C(Cl)=C(Cl)C2(Cl)C1(Cl)Cl (stereo not given) | inactive
